# Experimental data as given in PubChem BioAssay AID686978 (National Center for Advancing Translational Sciences (NCATS), 2013).
# Screen size: about 420,000 compounds; about 64,000 (15%) were called active. Roughly 27% stayed inconclusive and do not appear here. Calls come from the whole dose curve; as a rule, active = well fitted inhibition curve with a large enough effect; inconclusive = small, poorly fitted or top-dose-only effect; inactive = flat fitted curve, though single readings scatter. These entries were drawn from the full list. Entries that show only a call come without a potency.
# Test: qHTS for Inhibitors of human tyrosyl-DNA phosphodiesterase 1 (TDP1): qHTS in cells in absence of CPT; note: nearly all actives have a fitted effect of over 55% in size
# Conditions: DT40 Tdp1-/- hTDP1 cells, no CPT, ATP luminescence, 48 h; activity change, negative = growth inhibition: at 46.2 µM (top of the series)
# Description: Human tyrosyl-DNA phosphodiesterase 1 (TDP1) is a novel repair gene, and we propose to use it as a new target for anticancer drug development. TDP1 is not an essential protein, but under treatment with topoisomerase I poison (camptothecin: CPT), TDP1 works as a critical factor for cell survival. To directly identify novel TDP1 inhibitors active in a cellular environment, we have knocked-out the Tdp1 gene in chicken DT40 cells (Tdp1-/-) and generated a complemented counterpart cells that contains a stable transfection of the human TDP1 gene (Tdp1-/-;hTDP1 cells). For the primary screen, Tdp1-/-;hTDP1 cells will be exposed to small molecules in the presence or absence of CPT, and their growth kinetics will be evaluated after 48 hours by measuring ATP activity. […] The hit compounds will then be evaluated in the presence or absence of CPT using Tdp1-/- cells. […] In tertiary assays, biochemical gel-based assays will be used to assess whether the hit compounds specifically target TDP1.
# To this end, we have screened this cell line against the MLSMR in two primary screens. In one screen we add CPT and in the other we screen in the absence of CPT; this AID represents the screen where CPT was absent.
# NIH Chemical Genomics Center [NCGC]
# NIH Molecular Libraries Probe Centers Network [MLPCN]
# Assay Submitter (PI): Yves Pommier, NCI
# DT40-hTDP1 cells without 20 nM Camptothecin (add 20 microL of DMSO in 1 L of cell culture medium) were dispensed at 400 cells/5microL/well in tissue culture treated 1536-well white wall/solid bottom assay plates (Greiner Bio-One North America, NC, U.S.A.) using a Multidrop Combi 8 channel dispenser (Thermo Fisher, Waltham, MA, USA). 23 nL compounds and controls were transferred using the pin tool (Kalypsys, San Diego, CA, USA) to the assay plates. The assay plates were then incubated at 37 masculineC for a minimum 48 hr. Three microL of Cell Titer Glo solution was added to the plates and incubated at RT in dark for 30 min. Luminescence was read using ViewLux (Perkin Elmer) with 1 sec exposure slow speed, high gain and 2x binning.
# Potency is the fitted concentration of half-maximal effect.
row,Compound,Potency
1,Cc1cc(Br)ccc1NC(=O)c1sc2ncn(CC(=O)N3CCN(c4ccccn4)CC3)c(=O)c2c1C,inactive
2,COc1ccc(Cc2nnnn2CC(=O)O)cc1,inactive
3,COc1ccc(N=C2SC(C(=O)Nc3ccc(F)cc3)CC(=O)N2C)cc1 (configuration not stated),inactive
4,CC(=O)Nc1ccc(NC(=O)COC(=O)C2CCC(C(C)(C)C)CC2)cc1 (configuration not stated),inactive
5,Cc1ccc2c(c1)N(CC(=O)N1CCCC(C)C1)C(=O)CO2 (configuration not stated),inactive
6,Cc1occc1C(=O)Nc1nnc(-c2ccncc2)s1,inactive
7,CCCN(CCC)c1c([N+](=O)[O-])c(=O)oc2ccccc12,inactive
8,O=S(=O)(c1ccc(-c2ccno2)s1)N1CCCCC1,inactive
9,COC(=O)c1ccc(Cn2c(SCC(=O)N(C)c3ccccc3)nc3ccccc32)cc1,23.1 µM (active)
10,Nc1ncnc2c1ncn2[C@@H]1O[C@H](C(=O)NS(=O)(=O)c2c(Cl)nc3sccn23)[C@@H](O)[C@H]1O,inactive
11,Cc1nc2nc(SCC(=O)c3ccccc3)[nH]c2cc1Br,inactive
12,COc1ccc(N(CC(=O)NCCSCc2cccc(Cl)c2)S(C)(=O)=O)cc1,inactive
13,O=C(CC1SC(N2CCCC2)=NC1=O)Nc1ccc(C(=O)NCCc2ccc(F)cc2)cc1 (configuration not stated),inactive
14,O=C(c1ccc2c(c1)N(Cc1ccc(F)cc1)C(=O)CS2)N1CCOCC1,inactive
15,COCC1CCN(C(=O)c2ccc3oc(Cc4ccccc4)nc3c2)C1 (configuration not stated),inactive
16,N#C/C(C(=O)N1CCOCC1)=C1/SC(Cc2ccc(F)cc2)C(=O)N1c1ccccc1 (configuration not stated),inactive
17,Cc1cc(NC(=O)CSCc2ccccc2C)no1,inactive
18,CC(=O)Oc1ccc(C)cc1N1C(=O)c2ccc(C(=O)O)cc2C1=O,inactive
19,CC(C)Cc1nnc(NC(=O)CCNC(=O)c2ccccc2Cl)s1,inactive
20,O=C(Nc1cc(C(F)(F)F)ccc1Cl)c1cc(C2CC2)on1,inactive
21,O=c1c2c(-c3ccccc3)ccnc2[nH]n1-c1ccccc1,inactive
22,C=CCOc1cccc(CNn2cn[nH]c2=S)c1,inactive

row,Compound,Potency
1,CC(=O)Nc1cccc(OCC(=O)/C=C2\N(C)c3ccccc3C2(C)C)c1,7.31 µM (active)
2,Cc1cccc(C(=O)c2cccc(C)c2)c1,inactive
3,Cc1ccc(C)n1-c1nnc(N2CCC(C(=O)NCc3ccccc3Cl)CC2)s1,18.4 µM (active)
4,C=CC[C@H](CC(=O)N(CCO)Cc1ccccc1)C(=O)N[C@@H](COC(=O)[C@@H](CC=C)Cc1ccc(F)cc1)Cc1ccccc1,20.6 µM (active)
5,CC1(C)NC(=O)N(CC(=O)Nc2cc(C(F)(F)F)cc(C(F)(F)F)c2)C1=O,inactive
6,Cn1c(=O)sc2cc(NS(=O)(=O)c3ccc(C(C)(C)C)cc3)ccc21,inactive
7,Cc1ccc2[nH]c3c(=O)n(CC(=O)NCCc4ccc(Cl)cc4)ncc3c2c1,inactive
8,COc1cccc(OC)c1CN(C)C(=O)c1cnccc1C(F)(F)F,inactive
9,COCCNC(=O)Cn1cc(C(=O)c2cccs2)c2ccccc21,inactive
10,CS(=O)(=O)Nc1ccccc1C(=O)OCC(=O)NC1CC1,inactive
11,CCCCN(C)CCC(=O)Nc1ccc(Cl)cc1,inactive
12,C=CC(=O)Nc1ccc(Nc2ccnc(Nc3ccc(N4CCN(C)CC4)cc3)n2)cc1,inactive
13,CC1(c2nnc(Cc3ccccc3)o2)CC(c2ccccc2F)=NO1 (configuration not stated),inactive
14,O=C(Cc1ccccc1)n1nc(-c2ccccc2)nc1NCc1ccco1,inactive
15,O=C(CCCOc1ccccc1)NCc1ccco1,inactive
16,O=C(NNc1nc(N2CCCC2)nc(N2CCCC2)n1)c1ccccc1,inactive
17,CSc1ncccc1C(=O)Nc1ccc2c(c1)OCO2,inactive
18,Cc1ccc(NC(=O)CSc2nnc3[nH]c(=O)cc(C)n23)cc1Cl,inactive
19,CN1CCN(S(=O)(=O)c2ccc(NC(=S)NC(=O)C3CC3)cc2)CC1,inactive
20,CCCC1=Nc2cc(C(=O)NCc3ccco3)ccc2Sc2ccccc21,3.66 µM (active)
21,CC1=CC=CC2=N/C(=N\S(=O)(=O)c3ccc(F)cc3F)c3ccccc3CN12,inactive
22,Cc1cccc(OCC(=O)NC2CC(C)(C)NC(C)(C)C2)c1,inactive

row,Compound,Potency
1,Cc1ccc(C)c(S(=O)(=O)c2nnn3c2nc(N2CCOCC2)c2sccc23)c1,23.1 µM (active)
2,CCN(CC(=O)Nc1ccc(NC(C)=O)cc1)C(=O)CSC(=S)N1CCCC1,7.31 µM (active)
3,O=C(CSc1nnc2ccc(-c3ccncc3)nn12)N1CCCCC1,inactive
4,O=C(O)CSc1nnc(-c2ccc3c(c2)OCO3)n1-c1ccccc1,inactive
5,O=C(CSc1nnc(-c2ccco2)n1-c1ccccc1)NCCc1ccccc1,inactive
6,CC(C)CNC(=S)NNC(=O)c1nn(C)cc1Cl,inactive
7,CCCNC(=O)C[C@@H]1CC[C@@H]2[C@H](COC[C@H](O)CN2C(=O)c2cc(Cl)cc(Cl)c2)O1,inactive
8,CSCCC(Nc1nc2ccccc2s1)C(=O)O (configuration not stated),inactive
9,Cc1ccc(NC(=O)CSc2nc(=O)n(CCN(C)C)c3c2CCCC3)c(C)c1,inactive
10,COc1ccc(C(=O)NC2CC2)cc1OC1CCN(Cc2cnn(C)c2)CC1,inactive
11,CCOc1ccc(S(=O)(=O)NCCC(=O)NNC(=O)c2ccc(F)cc2)cc1,inactive
12,O=C(Cc1nn[nH]n1)NCCC1=CCCCC1,inactive
13,CC(C)n1c(=O)[nH]c2cc(C(=O)Nc3ccccc3)ccc21,inactive
14,O=C(C[n+]1ccccc1)N/N=C/c1ccc(O)cc1,inactive
15,Cc1cc2ccccc2n1CCC(=O)O,inactive
16,C=Cn1cc[n+](CC(=O)c2ccc(OC)c(OC)c2)c1,inactive
17,CCCCCCCCn1c2c(c(=N)c3c1CCC3)CCCC2,1.03 µM (active)
18,COC(=O)C1=C(C)N(C)C(C)=C(C(=O)OC)C1c1cccc(Br)c1,inactive
19,CCOc1ccc(S(=O)(=O)Nc2ccc(OC)nc2)cc1,23.1 µM (active)
20,CC(=O)c1nn(-c2ccc(C)cc2)cc1C(=O)c1cccc(Br)c1,inactive
21,CCOC(=O)CN/C=C(\C#N)c1ccc(F)cc1,inactive
22,Cc1cnc(C(=O)Oc2cccc(Cl)c2Cl)cn1,inactive

row,Compound,Potency
1,Cc1ccc2occ(/C=N/NC(=O)c3ccccc3C)c(=O)c2c1,14.6 µM (active)
2,O=C(CSc1ncnc2sccc12)NC1CCS(=O)(=O)C1 (configuration not stated),inactive
3,O=S(=O)(NCCS(=O)(=O)N1CCN(c2ccccc2)CC1)c1ccc(Cl)cc1,inactive
4,CC(Oc1ccc(Cl)cc1)c1ccnn1S(C)(=O)=O (configuration not stated),inactive
5,CCC(C)(C)NC(=O)C(c1ccc(O)cc1)N(C(=O)Cn1nnc2ccccc21)c1ccc(NC(C)=O)cc1 (configuration not stated),inactive
6,COC(=O)c1ccc(C(=O)OC)c(NC(=S)N2CCCCC2)c1,inactive
7,COC(=O)C1=C(Nc2ccc(OC)cc2)C=C(C)C(C(=O)OC)C1c1ccc(C)cc1 (configuration not stated),16.4 µM (active)
8,CCOC(=O)c1ccccc1NC(=S)N1CCC(C(N)=O)CC1,inactive
9,Cc1nn2c(=O)cc(COC(=O)c3ccccc3NC(=O)COc3ccccc3C)nc2s1,inactive
10,Cc1ccc2c(c1)C1CN(C)CCC1N2C(=O)c1ccccc1NS(=O)(=O)c1ccc(F)cc1C (configuration not stated),inactive
11,COC(=O)C1=C(C)OC(N)=C(C#N)C1c1cc(OC)ccc1OC (configuration not stated),inactive
12,O=C(CSc1c2c(nc3ccc(Cl)cc13)CCCC2)NCc1ccco1,18.4 µM (active)
13,COc1ccc(NC(=O)C2Cc3c(-c4ccc(Cl)cc4)ccnc3O2)cc1 (configuration not stated),13 µM (active)
14,CN(C(=O)COC(=O)Cc1ccccc1[N+](=O)[O-])C1CCS(=O)(=O)C1 (configuration not stated),inactive
15,N=C1c2ccccc2-c2ccccc21,inactive
16,Cc1cc(Br)ccc1NC(=O)CCCOc1cc(=O)n(C)c2ccccc12,25.9 µM (active)
17,O=C1C=C(c2ccnc3cc(Cl)ccc23)C[C@@H](c2ccc3c(c2)OCO3)C1,16.4 µM (active)
18,CCOC(=O)C1=CN(Cc2ccc(Br)cc2)S(=O)(=O)N(C)C1C (configuration not stated),inactive
19,O=Cc1c(Cl)cccc1Cl,inactive
20,CCc1nn(CC(=O)Nc2cccc(C)c2C)c(=O)c2cc3sccc3n12,inactive
21,CCOCCCNCc1cc(Br)ccc1OCC,inactive
22,COc1ccccc1-c1nc(C#N)c(N2CCC(C(N)=O)CC2)o1,inactive

row,Compound,Potency
1,CCn1cc(-c2cc(C(=O)O)on2)c(C)n1,inactive
2,CCCCCC(=O)Nc1ccc(C(=O)N/N=C/c2ccc([N+](=O)[O-])cc2)cc1,inactive
3,Cc1cc(=O)oc2cc(OC(C)C(=O)NCCc3ccc(S(N)(=O)=O)cc3)ccc12 (configuration not stated),inactive
4,COc1ccnc(Oc2ccccc2)c1-c1ncn[nH]1,inactive
5,CCCCNC(=O)C1CCC(CNS(=O)(=O)c2ccc(NC(C)=O)cc2)CC1 (configuration not stated),inactive
6,CCOC(=O)CSc1nnc(CNC(=O)c2ccco2)n1-c1ccc(F)cc1,inactive
7,CCOC(=O)NN1C(=O)c2ccccc2NC1c1ccccc1O (configuration not stated),23.1 µM (active)
8,CCOc1ccc(CCN2C(=O)c3cccnc3C2=O)cc1OCC,inactive
9,Cc1noc(C)c1NC(=O)Nc1ccc2c(c1)C(=O)N([C@H](C)CO)C[C@H](C)[C@@H](CN(C)C(=O)Nc1ccc(C(F)(F)F)cc1)O2,inactive
10,COC(=O)c1ccc(NC(=O)CSc2nnc(C3CC3)n2C)cc1,inactive
11,CCCNC(=O)NCc1ccc(N2CCCC2=O)cc1,inactive
12,CCOC(=O)c1ccc(NC(=O)c2c(N)n(C)c(=O)[nH]c2=O)cc1,inactive
13,Cc1ccc(C)c(NC(=O)C(c2ccccc2)N2CCN(CC(=O)NC3CC3)CC2)c1 (configuration not stated),inactive
14,O=c1c2ccccc2nc2n1C(CSCc1ccccc1)CS2 (configuration not stated),6.51 µM (active)
15,COc1ccc(NC(=O)CN(C)C(=O)CNC(=O)C2CCCCC2)cc1,inactive
16,O=C(O)C1C2C=CC(C2)C1C(=O)NCc1ccccc1 (configuration not stated),inactive
17,CCOc1cccc(NC(=O)CC#N)c1,inactive
18,OCCCNc1nccc(-c2cc(Nc3cccc(Cl)c3)ncn2)n1,0.731 µM (active)
19,CC(=O)Nc1ccc(S(=O)(=O)N2CCN(CCCOc3cc(C)ccc3C)CC2)cc1,18.4 µM (active)
